Activity calls are given as the source filed them.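 Rule for the calls: active = inhibition above 20% together with a positive visual image hit; inconclusive = visual image hit but inhibition not above 20%; inactive = no visual image hit.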

This assay can be described thus: inhibitors of TNFa-induced NFkB p65 translocation, primary screen, imaging, HUVEC, MLSMR starter and 10KST1 sets (AID 438).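 For inhibition: signal is the nuclear over cytoplasmic p65 intensity ratio per well.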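 Note: compound added about 3h40 before a 20 min TNFalpha stimulation.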 Particulars: HUVEC TNFa-induced p65 nuclear translocation; cell count: measured here: nuclei count (cytotoxicity indicator), at 2.08 µM; inhibition: at 2 µM, stronger effect = higher value, 0% TNFa-plus-vehicle, 100% no-TNFa wells.
With `COc1ccc(-c2cc3c(=O)n(CC(=O)NC4CCN(Cc5ccccc5)CC4)ncn3n2)cc1`, the inhibition is 2.8% (inactive) and the cell count was found to be 296.

In the case of `Cc1c(C(=O)OC2CCCCC2)[nH]c2c1C(=O)CC(C)(C)C2`, the inhibition is -8.9% (inactive) and the cell count stood at 342.

`CC(CCc1ccccc1)NCc1ccncc1` (stereo not drawn): the cell count came to 564 and the inhibition is 3% (inactive).

As to `COCCN(CCOC)S(=O)(=O)c1ccc(C(=O)Nc2nnc(C3CC3)o2)cc1`, the cell count was found to be 390 and the inhibition was -0.2% (inactive).

`Cc1sc2ncn3ncnc3c2c1C`: the inhibition was -10% (inactive) and the cell count amounted to 546.

Regarding `CSc1nc2ccc(Nc3nc(N4CCOCC4)nc(N4CCOCC4)n3)cc2s1`, the cell count is 391 and the inhibition was 4.9% (inactive).

`Cc1cc(C(N)=O)c2cc(Br)ccc2n1`: the inhibition was 5.5% (inactive) and the cell count stood at 367.

On to `COc1ccc(-c2ccc(-c3noc(-c4cccs4)n3)c(OC)n2)cc1`, for which the cell count is 391 and the inhibition is 6.8% (inactive).

On to `O=C1CCCc2c1cc(C(=O)NCCCN1CCOCC1)c(=O)n2-c1ccc(Cl)cc1`, for which the inhibition is 2.5% (inactive) and the cell count is 568.

On to `Cc1ccc(-n2ncc3c(=O)[nH]c(SC(C)C)nc32)cc1`, for which the inhibition was -23.9% (inactive) and the cell count amounted to 716.

`Cc1ccccc1N1C(N)=NC(N)=NC1(C)C`: the cell count is 635 and the inhibition was -9.8% (inactive).

`CCCc1nnc(SCC(=O)N2CCOCC2)n1Cc1ccco1`: the cell count came to 660 and the inhibition is -2.2% (inactive).

Regarding `CC1CCN(CCn2c(=S)[nH]c3ncccc3c2=O)CC1`, the inhibition was 7.1% (inactive) and the cell count worked out at 508.

Turning to `CCOc1ccc(-c2nnn(CC(=O)N3CCN(c4ccc(F)cc4)CC3)n2)cc1OCC`, the inhibition was -9.5% (inactive) and the cell count came to 583.

As to `O=C1CCCCCN1CSc1nc2ccccc2s1`, the cell count came out at 686 and the inhibition was -17.2% (inactive).

Consider `S=c1[nH]nc(Cc2ccccc2)n1-c1ccccc1`, for which the cell count was determined as 664 and the inhibition was -5.5% (inactive).

As to `O=C(NCc1cccnc1)C1c2ccccc2C(=O)N1Cc1ccco1` (stereo not drawn), the cell count was found to be 408 and the inhibition is 4.7% (inactive).

As to `Cn1c(C(=O)OCC(=O)NCC2CCCO2)cc2sccc21` (stereo not drawn), the inhibition is -1% (inactive) and the cell count was 497.

For `Nn1c(SCc2csc(-c3ccccc3)n2)nnc1-c1cccs1`, the cell count came out at 387 and the inhibition is -14% (inactive).

Regarding `CCOC(=O)Nc1ccc(NS(=O)(=O)c2ccc(C)cc2)cc1`, the inhibition is -0.8% (inactive) and the cell count worked out at 342.

On to `COC(=O)CN1C(=O)CC(C)(C)S(=O)c2ccccc21` (stereo not drawn), for which the inhibition is -9.2% (inactive) and the cell count came out at 769.

Consider `Cn1c(Cc2ccccc2)nnc1SCC(=O)c1ccc(Br)s1`, for which the inhibition was 0.4% (inactive) and the cell count was 180.

As to `CC(=O)Nc1ccc(S(=O)(=O)Nc2nc3c(s2)CCCC3)cc1`, the cell count is 638 and the inhibition is -2.1% (inactive).

On to `COc1cccc(-c2nnn(CC(=O)O)n2)c1`, for which the inhibition is -5.1% (inactive) and the cell count is 472.

Turning to `CCN(CC(=O)Nc1ccc(S(N)(=O)=O)cc1)S(=O)(=O)c1cc(C)ccc1OC`, the cell count is 432 and the inhibition was -0.3% (inactive).

Regarding `CC(=O)c1c(C)[nH]c(C(=O)N2CCN(C(=O)c3ccco3)CC2)c1C`, the cell count came out at 233 and the inhibition is -19.9% (inactive).

Take `COCCCn1nnnc1SCC(=O)Nc1nc(C)c(C)s1`: the inhibition is -5.5% (inactive) and the cell count worked out at 435.

As for `CC(C)Cc1nc2oc3c(N4CCN(CCO)CC4)ncnc3c2c2c1CCCC2`, the cell count amounted to 450 and the inhibition was -11.5% (inactive).

As to `Brc1ccc(-c2csc(/N=C/N3CCOCC3)n2)cc1`, the cell count was 531 and the inhibition is -3.6% (inactive).

For the compound `N#CCCN(C(=O)Nc1ccc(Cl)cc1)c1ccccc1`, the cell count was 355 and the inhibition was -2.1% (inactive).

In the case of `O=C(NC1CCCC1)C(c1cccs1)N(Cc1ccco1)C(=O)Cn1nnc(-c2cccs2)n1` (stereo not drawn), the inhibition is -3.3% (inactive) and the cell count is 482.

For the compound `CNC(=O)c1ccsc1NC(=O)c1ccccc1`, the inhibition is 4.7% (inactive) and the cell count was 512.

For `Cc1ccccc1C(=O)NC1CCN(Cc2nnnn2CCc2ccccc2)CC1`, the cell count came to 597 and the inhibition is -10.4% (inactive).

With `CCOC(=O)CCc1c(C)nc2cc(-c3ccc(F)cc3)[nH]n2c1=O`, the inhibition is -7.1% (inactive) and the cell count amounted to 249.

With `O=C(CCNS(=O)(=O)c1cccc2nsnc12)Nc1ccc2c(c1)OCCO2`, the inhibition was -17.9% (inactive) and the cell count amounted to 565.

Turning to `Cn1c(CCNC(=O)c2ccco2)nc2cc(NC(=O)C3CCCCC3)ccc21`, the cell count came to 359 and the inhibition was 0.5% (inactive).

Consider `Cc1ccc(OCCC(=O)OCC(=O)C(C)(C)C)cc1`, for which the inhibition is -8.3% (inactive) and the cell count is 542.

In the case of `O=C(O)c1ccc2c(c1)C(=O)N(c1ccc(Cl)cn1)C2=O`, the inhibition is -4.5% (inactive) and the cell count came out at 675.

Take `COc1cccc(/C=N/n2c(-c3ccco3)nc3ccccc3c2=O)c1`: the inhibition is -0.9% (inactive) and the cell count was found to be 692.
